The values below come from PubChem BioAssay.

Test [1] can be described thus: hESC survival regulators, cell-based (AID 493140).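 Note: cells exposed to compounds for four days before counting.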 The following applies: human embryonic stem cell survival screen; stronger effect = higher value.
Test [2] in a line: liver-stage malaria parasite growth inhibition, primary screen, cell-based, HepG2, luciferase luminescence, HepG2 viability (AID 624349; in the data active = parasite load remaining mostly below about 12%, no sharp cut-off; inactive = mostly above about 10%;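 note: 100% = mean of DMSO negative control wells on the same plate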). As to conditions: P. berghei liver stage in HepG2, luciferase luminescence, concentration not given here; parasite load remaining: stronger effect = lower value; viability: measured here: HepG2 viability without parasites.
The target of test [3] is Mitogen-activated protein kinase 7 (Homo sapiens) (UniProt Q13164). As to the kind of experiment: ERK5 transactivation activators in reporter cells, primary screen, cell-based, HTS (AID 1508626;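 active = luciferase signal above three times the same-plate solvent-only control wells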;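 note: luciferase driven by Gal4-ERK5 fusion binding five Gal4 sites before minimal TATA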). As to conditions: HeLa Gal4-ERK5 transactivation, 18 h, at 5 µM, stronger effect = higher value.
Sequence of Mitogen-activated protein kinase 7 (Homo sapiens) (Q13164 whole entry, looked up, the tested form may be a part): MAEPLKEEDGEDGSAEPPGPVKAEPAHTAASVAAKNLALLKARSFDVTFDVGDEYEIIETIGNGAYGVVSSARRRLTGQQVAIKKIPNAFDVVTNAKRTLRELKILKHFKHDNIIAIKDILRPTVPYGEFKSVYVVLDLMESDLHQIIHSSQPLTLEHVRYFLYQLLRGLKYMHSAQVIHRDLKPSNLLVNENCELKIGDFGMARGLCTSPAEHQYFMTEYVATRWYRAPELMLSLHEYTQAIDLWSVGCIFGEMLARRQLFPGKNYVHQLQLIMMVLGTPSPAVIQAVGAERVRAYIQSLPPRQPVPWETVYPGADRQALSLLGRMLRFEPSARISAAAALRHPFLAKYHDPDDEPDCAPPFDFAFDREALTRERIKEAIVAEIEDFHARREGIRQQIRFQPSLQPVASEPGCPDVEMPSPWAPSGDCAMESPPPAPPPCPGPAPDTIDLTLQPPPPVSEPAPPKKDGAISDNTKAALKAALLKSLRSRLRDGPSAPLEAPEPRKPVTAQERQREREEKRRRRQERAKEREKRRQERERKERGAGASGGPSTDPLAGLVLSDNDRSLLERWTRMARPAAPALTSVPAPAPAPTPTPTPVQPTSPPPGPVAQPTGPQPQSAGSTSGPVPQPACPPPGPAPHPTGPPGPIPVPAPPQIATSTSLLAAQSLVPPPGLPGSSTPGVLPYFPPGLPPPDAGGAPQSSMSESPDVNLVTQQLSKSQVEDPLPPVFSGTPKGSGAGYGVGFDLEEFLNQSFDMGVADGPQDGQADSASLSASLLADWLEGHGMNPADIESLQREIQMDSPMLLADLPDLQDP
For test [4], the system named is Hepatitis C virus NS3 helicase. As to the kind of experiment: HCV NS3 helicase inhibitors, primary screen, biochemical, fluorescence polarization, LOPAC1280 library (AID 687035; in the data active = inhibition above about 37%). As to conditions: Purified HCV NS3 helicase, Cy5-dT15 ssDNA binding fluorescence polarization; stronger effect = higher value; concentration not given here. In general terms: Fluorescence polarisation rises when a labelled molecule tumbles more slowly, as on binding a larger partner.

Test [5] can be described thus: Cy5 fluorescence quenching or enhancement artefacts, artefact control for HCV NS3 helicase inhibitor project, biochemical, LOPAC1280 (AID 687037). The following applies: Cy5-DNA-NS3h complex fluorescence interference counterscreen. Background: The purpose of a counterscreen is to sort out artefacts and off-target activity.
The nature of test [6]: phospholipid biosynthesis inhibitors in animal cells, primary screen, cell-based, LOPAC library, screen 4 (AID 1347384). As to conditions: phospholipid biosynthesis inhibition screen, at 10 µM.
A short description of test [7]: viability rescue of complex I mutant cybrids, primary screen, cell-based, galactose medium, ATP luminescence (AID 1645843;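 active = z-score of at least 1.8 in each of two replicates, scored against plate mean and spread of sample wells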;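 note: positive z means more ATP and so rescue of galactose-driven cybrid death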). As to conditions: complex I mutant cybrid cells, 72 h, stronger effect = higher value.
Test [8] is described as follows: LFS_MB_1R medulloblastoma cell growth inhibition, synergistic combos for chromothripsis tumors, cisplatin or BGB combos (AID 1671452; in the data active = inhibition above about 80%;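 note: cells exposed for 96 hours before readout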). As to conditions: LFS_MB_1R medulloblastoma cells, stronger effect = higher value.
The nature of test [9]: CRL2098 osteosarcoma cell growth inhibition, synergistic combos for chromothripsis tumors, BGB or cisplatin IC20 combos (AID 1671454; in the data active = inhibition above about 80%;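 note: cells exposed for 96 h before readout; 0% = vehicle DMSO and 100% = killing by high DMSO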). The following applies: CRL2098 osteosarcoma cells, drug combinations, stronger effect = higher value.
Test [10] in a line: HD-MB03 medulloblastoma cell growth inhibition, synergistic combos for chromothripsis tumors, BGB or cisplatin IC20 combos (AID 1671455; in the data active = inhibition above about 83%;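 note: 0% = vehicle DMSO and 100% = high DMSO as cytotoxic control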). As to conditions: HD-MB03 medulloblastoma cells, stronger effect = higher value.
The nature of test [11]: UWB1.289 ovarian carcinoma cell growth inhibition, synergistic combos for chromothripsis tumors, BGB or cisplatin combos (AID 1671456; in the data active = inhibition above about 80%;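 note: cells exposed to compound for four days; 0% = vehicle DMSO and 100% = killing by high DMSO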). The following applies: UWB1.289 ovarian carcinoma cells, stronger effect = higher value.
Test [12] in a line: LFS_MB_2R medulloblastoma cell growth inhibition, synergistic combos for chromothripsis tumors, cisplatin combos (AID 1671457; in the data active = inhibition above about 80%;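 note: cells exposed to compound for four days before readout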). As to conditions: LFS_MB_2R medulloblastoma cells, stronger effect = higher value.
The nature of test [13]: UWB1.289_BRCA1 ovarian cancer growth, cell-based, BGB or cisplatin combinations (AID 1671459; in the data active = inhibition above about 80%). The following applies: UWB1.289 BRCA1 ovarian carcinoma, drug combinations, stronger effect = higher value.
Test [14] in a line: human astrocyte viability loss, single and combined drugs, cytotoxicity control for chromothriptic childhood tumor combination screen, cell-based, BGB or cisplatin IC20 combos (AID 1671460; in the data active = inhibition above about 80%;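 note: cells exposed to compounds for 96 hours before viability readout; 0% = vehicle and 100% = killing control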). As to conditions: Human astrocytes, drug combinations, stronger effect = higher value.
Test [15] is described as follows: growth inhibition of CRL1545 osteosarcoma cells, cell-based, cisplatin and BGB IC20 combos (AID 1671464; in the data active = inhibition above about 80%;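 note: cells exposed to compound for 96 hours before readout; 0% = vehicle DMSO and 100% = high DMSO killing control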). As to conditions: stronger effect = higher value.
In test [16] the target is NAD(+) hydrolase SARM1 (Homo sapiens) (UniProt Q6SZW1). Nature of the test: SARM1 TIR NADase inhibitors, cell lysate, NAD-Glo luminescence (AID 1508614;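 active = compound whose remaining NAD level is above about 45 nM, limit read from the data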;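 note: higher remaining NAD means stronger inhibition of SARM1 NADase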). The following applies: SAM-TIR HEK293T lysate NADase, at 1 µM, stronger effect = higher value.
Sequence of NAD(+) hydrolase SARM1 (Homo sapiens) (Q6SZW1 whole entry, looked up): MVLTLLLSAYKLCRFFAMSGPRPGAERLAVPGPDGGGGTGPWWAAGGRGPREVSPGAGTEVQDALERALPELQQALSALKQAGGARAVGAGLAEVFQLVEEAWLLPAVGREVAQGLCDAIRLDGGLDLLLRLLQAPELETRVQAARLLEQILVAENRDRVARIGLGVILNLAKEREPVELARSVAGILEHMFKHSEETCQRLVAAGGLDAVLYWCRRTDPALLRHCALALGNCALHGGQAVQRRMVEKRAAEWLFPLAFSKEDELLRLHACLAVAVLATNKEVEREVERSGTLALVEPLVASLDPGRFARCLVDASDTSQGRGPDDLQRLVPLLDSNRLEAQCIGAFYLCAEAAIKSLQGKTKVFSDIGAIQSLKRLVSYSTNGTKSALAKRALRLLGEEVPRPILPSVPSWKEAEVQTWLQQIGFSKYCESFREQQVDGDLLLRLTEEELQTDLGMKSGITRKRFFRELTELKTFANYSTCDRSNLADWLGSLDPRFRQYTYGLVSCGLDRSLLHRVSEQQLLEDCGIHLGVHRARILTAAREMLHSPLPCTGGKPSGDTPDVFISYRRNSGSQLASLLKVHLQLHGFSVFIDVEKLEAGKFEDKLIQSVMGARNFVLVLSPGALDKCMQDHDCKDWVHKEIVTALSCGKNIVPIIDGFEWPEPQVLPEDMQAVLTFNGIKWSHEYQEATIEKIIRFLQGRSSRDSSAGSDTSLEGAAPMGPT
Test [17] is described as follows: kinase inhibitors against Plasmodium liver-stage infection, cell-based, known kinase inhibitor set, luminescence, hepatoma host viability (AID 624392).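 Note: infected cells incubated roughly two days before readout.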 The following applies: Plasmodium liver stage in hepatoma cells, luciferase luminescence, concentration not given here; liver cell % of control: measured here: host liver cell viability; parasite % of control: stronger effect = lower value.

Test [18] can be described thus: inhibitors of Cryptococcus chitosan production, flow cytometry, Cibacron Brilliant Red staining (AID 1347148).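 Note: compound exposure lasted three days at 37 degrees C.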 The following applies: Cryptococcus neoformans chitosan, stronger effect = lower value; at 10 µM unless noted. In general terms: A flow cytometer gives signals particle by particle.
In test [19] the target is Tyrosine-protein kinase ABL1 (Homo sapiens) (UniProt P00519). Nature of the test: PubChem AID 493040. The following applies: kinase panel binding, pKi.
Sequence of Tyrosine-protein kinase ABL1 (Homo sapiens) (P00519 whole entry, looked up): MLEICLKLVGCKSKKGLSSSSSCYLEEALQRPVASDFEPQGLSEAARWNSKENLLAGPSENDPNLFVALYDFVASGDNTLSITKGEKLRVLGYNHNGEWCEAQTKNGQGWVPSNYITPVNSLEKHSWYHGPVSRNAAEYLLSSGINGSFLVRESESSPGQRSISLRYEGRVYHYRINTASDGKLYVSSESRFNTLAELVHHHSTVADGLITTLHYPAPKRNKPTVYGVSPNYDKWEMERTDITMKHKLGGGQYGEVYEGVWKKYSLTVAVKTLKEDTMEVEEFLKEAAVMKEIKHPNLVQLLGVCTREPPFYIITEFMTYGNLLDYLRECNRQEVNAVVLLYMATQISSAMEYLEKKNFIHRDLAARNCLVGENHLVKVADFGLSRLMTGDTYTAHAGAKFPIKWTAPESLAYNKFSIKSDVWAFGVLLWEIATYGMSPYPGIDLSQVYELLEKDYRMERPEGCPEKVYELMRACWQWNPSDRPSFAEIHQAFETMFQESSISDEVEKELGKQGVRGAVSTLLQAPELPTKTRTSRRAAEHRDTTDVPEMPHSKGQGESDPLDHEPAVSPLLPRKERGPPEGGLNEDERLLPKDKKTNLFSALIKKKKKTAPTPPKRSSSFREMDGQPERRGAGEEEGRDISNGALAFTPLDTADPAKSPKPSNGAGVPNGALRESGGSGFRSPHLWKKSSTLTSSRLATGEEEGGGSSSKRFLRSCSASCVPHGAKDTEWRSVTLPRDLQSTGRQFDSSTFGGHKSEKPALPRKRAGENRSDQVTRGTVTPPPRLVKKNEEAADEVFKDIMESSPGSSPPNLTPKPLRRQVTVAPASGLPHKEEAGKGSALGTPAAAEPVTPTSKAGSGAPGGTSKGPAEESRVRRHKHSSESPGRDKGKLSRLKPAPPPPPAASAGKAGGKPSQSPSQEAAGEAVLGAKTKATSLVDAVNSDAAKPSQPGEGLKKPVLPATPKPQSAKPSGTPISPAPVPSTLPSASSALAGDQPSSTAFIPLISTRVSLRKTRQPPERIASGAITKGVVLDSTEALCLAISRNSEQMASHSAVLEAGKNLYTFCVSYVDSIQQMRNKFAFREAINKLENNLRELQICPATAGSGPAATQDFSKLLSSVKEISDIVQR
Where [20] appears, read: measured here: combination with BGB IC40, at 0.05 µM.
Where [21] appears, read: measured here: combination with cisplatin, at 0.5 µM.
Setting [22] is: measured here: combination with cisplatin, at 5 µM.
The mark [23] stands for this setting: measured here: combination with BGB at IC20, at 0.5 µM.
The mark [24] stands for this setting: measured here: combination with cisplatin at IC20, at 0.5 µM.
The mark [25] stands for this setting: measured here: combo with BGB at IC20, at 0.5 µM.
[26] abbreviates: measured here: combo with cisplatin at IC20, at 0.5 µM.
Where [27] appears, read: measured here: inhibition with BGB combination, at 0.05 µM.
Where [28] appears, read: measured here: inhibition with cisplatin combination, at 0.05 µM.
The mark [29] stands for this setting: BGB combination, concentration series, at 5 µM.
[30] abbreviates: cisplatin combination, concentration series, at 5 µM.
The mark [31] stands for this setting: measured here: combo with BGB IC20, at 0.5 µM.
[32] abbreviates: measured here: combo with cisplatin IC20, at 0.5 µM.
The mark [33] stands for this setting: measured here: with BGB IC20 combination, at 0.5 µM.
Setting [34] is: measured here: with cisplatin IC20 combination, at 0.5 µM.

Where “and” joins values, the source holds several entries; their conditions need not be identical. Equal values may be shown once. Some structures have more than one record in an assay (separate samples or runs), and their calls can disagree. Calls of active or inactive are those of the source. Unless noted, the rule behind the calls is not given here.

For the compound `CC[C@H](CC[C@@H](C)[C@H]1CC[C@H]2[C@@H]3CC=C4C[C@@H](O)CC[C@]4(C)[C@H]3CC[C@]12C)C(C)C`, the survival in [1] is 9.58 (inactive). In test [2], the parasite load remaining is 99.6% (inactive) and the viability – broadly, a read-out of living cells in per cent, often relative to untreated cells – was determined as 72.8%. For the same compound, the luciferase signal in test [3] was 32 AU (inactive).
In the case of `COc1cc2c(cc1OC)C1CC(=O)C(CC(C)C)CN1CC2` (stereo not drawn), the inhibition – broadly, the relative decrease from the control value, in per cent – in [4] was -3% (inactive). Moreover, the fluorescence ratio (interference) in test [5] was 1 (inactive). Besides, the compound was classed as inactive in test [6]. Moreover, in test [7], the z-score is 0.245 (inactive).
In the case of `Nc1ncnc2c1c(-c1cnc3[nH]ccc3c1)nn2C1CCCC1`, the inhibition is -19.1% (inactive) in test [8] (at 0.5 µM); -13.7% in test [8] (setting [20]); -26.5% in test [8] (setting [21]); 69.1% in test [8] (setting [22]); 25.4% (inactive) in [9] (at 0.5 µM); 3.06% in [9] (setting [23]). In addition, the inhibition in test [9] (setting [24]) is 36.8%; in test [10] (at 0.5 µM) it was 28.9% (inactive); in [10] (setting [25]), 13%; in test [10] (setting [26]), 41.5%; in test [11] (at 0.5 µM) it was 28.7% (inactive); in [11] (setting [27]), -4.92%. The inhibition in test [11] (setting [28]) was -7.06%; in test [12] (at 0.5 µM), -21.4% (inactive); in [12] (setting [21]), -27.2%; in test [12] (setting [22]), 59%; in test [13] (setting [29]), 98.9%; in test [13] (at 0.5 µM), 22.9% (inactive). The inhibition in test [13] (setting [30]) was 106%; in [14] (at 0.5 µM), 53.4% (inactive); in test [14] (setting [31]), 55.9%; in [14] (setting [32]) it was 46%; in [15] (at 0.5 µM) it was -8.52% (inactive); in test [15] (setting [33]), -19%. For the same compound, the inhibition in test [15] (setting [34]) was -4.93%; in test [15] (single agent, at 0.05 µM) it was -24.4%; in test [15] (single agent, at 5 µM), 98.2%.
For the compound `C=C1C(=O)O[C@@H]2[C@H]3O[C@]3(C)CC/C=C(\C)CC[C@@H]12`, in test [1], the survival is 0.167 (inactive). Besides, in [2], the parasite load remaining was -0.555% (active) and 48% (inactive); the viability was 117% and 76.6%. Besides, the luciferase signal in [3] is 92 AU (inactive).
On to `Clc1ccc(C(c2ccc(Cl)cc2)n2cc[n+](CC(OCc3ccc(Cl)cc3Cl)c3ccc(Cl)cc3Cl)c2)cc1` (stereo not drawn), for which the compound was classed as inactive in test [6].
As to `NC(=NCCCCCCN=C(N)N=C(N)Nc1ccc(Cl)cc1)N=C(N)Nc1ccc(Cl)cc1`, in test [16], the remaining NAD was 10 nM (inactive).
Turning to `Cc1cccc(-c2[nH]ncc2-c2ccc3ncccc3n2)n1`, in [17], the liver cell % of control was 102% and the parasite % of control was 87.4% (inactive). In [6], the compound was classed as inactive. Further, the z-score in [7] was -0.39 (inactive).
On to `CCOC(=O)N1CCN(/[N+]([O-])=N/Oc2ccc([N+](=O)[O-])cc2[N+](=O)[O-])CC1`, for which the outcome in test [6] was inactive. Also, the z-score in test [7] was -0.95 (inactive).
Regarding `CN[C@@H]1C[C@H]2O[C@@](C)([C@@H]1OC)n1c3ccccc3c3c4c(c5c6ccccc6n2c5c31)C(=O)N[C@H]4O`, in [2], the parasite load remaining was 74.5% (inactive) and the viability was 61%.
For the compound `CCCNC(=O)[C@H]1O[C@@H]1C(=O)N[C@H](C(=O)N1CCC[C@H]1C(=O)OC)C(C)CC` (stereo partly drawn), the fold fluorescence in [18] was 3.89 [at 125.8 µM] (inactive).
As to `Nc1ccc(C(=O)Nc2cccc(-c3nc(N4CCOCC4)c4oc5ncccc5c4n3)c2)cn1`, in test [2], the parasite load remaining was 28.3% (inactive) and the viability worked out at 70.4%. In addition, in test [17], the liver cell % of control was 80.6% and 78.7% and 90.7%; the parasite % of control was 109% (inactive) and 149% (inactive) and 242% (inactive).
On to `Oc1cccc(-c2nc(N3CCOCC3)c3oc4ncccc4c3n2)c1`, for which, in test [2], the parasite load remaining is 45.4% (inactive) and the viability amounted to 89.8%. Also, in test [17], the liver cell % of control is 88.7% and 86.7% and 100%; the parasite % of control is 326% (inactive) and 309% (inactive) and 81.9% (inactive). Besides, the call in [19] was inactive.
`O=C(/C=C/c1ccc(CN(CCO)CCc2c[nH]c3ccccc23)cc1)NO`: the inhibition was 88.5% (active) in test [8] (at 0.5 µM); 0.114% in test [8] (setting [20]); 107% in [8] (setting [21]); 101% in test [8] (setting [22]); 80.2% (active) in [9] (at 0.5 µM); 80.4% in test [9] (setting [23]). Moreover, the inhibition in test [9] (setting [24]) is 75.9%; in test [10] (at 0.5 µM), 99.8% (active); in test [10] (setting [25]), 99.8%; in [10] (setting [26]) it was 100%; in test [11] (at 0.5 µM) it was 88.8% (active); in test [11] (setting [27]), 9.36%. Further, the inhibition was 34.8% in test [11] (setting [28]); 87.1% (active) in test [12] (at 0.5 µM); 99.3% in test [12] (setting [21]); 107% in test [12] (setting [22]); 126% in test [13] (setting [29]); 95.2% (active) in test [13] (at 0.5 µM). For the same compound, the inhibition is 130% in [13] (setting [30]); 95.2% (active) in test [14] (at 0.5 µM); 92% in [14] (setting [31]); 97.1% in [14] (setting [32]); 87.1% (active) in test [15] (at 0.5 µM); 82.2% in [15] (setting [33]). The inhibition in [15] (setting [34]) is 89.4%; in test [15] (single agent, at 0.05 µM), 86.9%; in test [15] (single agent, at 5 µM), 94.5%.
Regarding `CC(C)(O)c1cc2nc(-c3cnc(N)nc3)nc(N3CCOCC3)c2s1`, in test [17], the liver cell % of control is 68.4% and 67.7% and 82.5%; the parasite % of control is 539% (inactive) and 545% (inactive) and 563% (inactive).
